A number with no mark means an inactive call. Entries that show only a call come without a potency. The source made the active and inactive calls. Calls come from the whole dose curve; as a rule, active = well fitted activation curve with a large enough effect in the repeat runs; inconclusive = weak or mixed curves; inactive = flat fitted curve, though single readings scatter.
Assay: A CellTox Green Cytotoxicity Assay to monitor cytotoxicity in HEK293 cells - 0 hour (AID 1224869); note: nearly all actives have a fitted effect of over 50% in size
Conditions: CellTox Green fluorescence; series mostly up to 76.8 µM
How it was run: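 Cytotoxicity was tracked continuously in HEK293 cells by a DNA-binding dye excluded from viable cells. Compounds were transferred in DMSO 5 h after seeding; fluorescence was recorded at intervals up to 40 h.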
In the case of `Nc1c(Cl)cc(Cl)cc1Cl`, the Potency was “inactive”. `CC(NN)c1ccccc1` (stereo unspecified) gave a cytotoxicity of -1.54% [at 15.8 µM]. In the case of `COc1cc(/C=C/C(=O)O[C@H]2CC[C@]34C[C@]35CC[C@]3(C)[C@@H]([C@H](C)CCC=C(C)C)CC[C@@]3(C)[C@@H]5CC[C@H]4C2(C)C)ccc1O`, the Potency was “inactive”. For `CCC(N)(CO)CO`, the Potency was “inactive”. With `CC1=NC(C)OC1C` (stereo unspecified) the Potency was “inactive”. For `CC(C)(C)C(=O)OCOC(=O)C1N2C(=O)CC2S(=O)(=O)C1(C)C` (stereo unspecified), the Potency was “inactive”. With `OCCCCCCCCCCCCBr` the Potency was “inactive”. With `CCN(CCC#N)c1ccc(N=Nc2c(Cl)cc([N+](=O)[O-])cc2Cl)cc1` the Potency was “inactive”. In the case of `COC(=O)C1=C(C)NC(C)=C(C(=O)OCC(C)C)C1c1ccccc1[N+](=O)[O-]` (stereo unspecified), the Potency was “inactive”. With `N#CC1(c2ccc(F)cc2)CCC(=O)CC1` the Potency was “inactive”. For `CCCCCCCCCCC=O`, the Potency was “inactive”. In the case of `CN(C)c1ccc(SC#N)cc1`, the Potency was “inactive”. For `CCCCCCCCOc1ccccc1C(=O)Nc1ccc(C(=O)OCC[N+](C)(CC)CC)cc1`, the Potency was “inactive”. For `CC(C)(C)c1ccc(C(=O)O)cc1`, the Potency was “inactive”. For `CC(C)(C)C1CCC(CC2=C(O)c3ccccc3C(=O)C2=O)CC1` (stereo unspecified), the Potency was “inactive”. In the case of `O=C1c2ccccc2Cc2ccccc21`, the Potency was “inactive”. With `Cc1nc(-c2ccc3c(c2)CCN(CCC2CCC(NC(=O)/C=C/c4ccc(F)cc4)CC2)CC3)no1` (stereo unspecified) the Potency was “inactive”. For `NC(=O)NS(=O)(=O)c1ccc(N)cc1`, the Potency was “inactive”. With `CCC1OCC(COc2ccc(Oc3ccccc3)cc2)O1` (stereo unspecified) the Potency was “inactive”. For `c1ccc(CSCc2ccccc2)cc1`, the Potency was “inactive”. With `Cc1cc(O)c(Cl)c(C)c1Cl` the Potency was “inactive”. With `Cc1c(C)c2c(c(C)c1O)CCC(C)(COc1ccc(CC3SC(=O)NC3=O)cc1)O2` (stereo unspecified) the Potency was “inactive”. With `C[C@H]1[C@H]2CC[C@H]3[C@@H]4CC=C5C[C@@H](N(C)C)CC[C@]5(C)[C@H]4CC[C@]23CN1C` the Potency was “inactive”. For `CCCCCOC(=O)CCCC`, the Potency was “inactive”. In the case of `CSc1cnc(C)cn1`, the Potency was 56.4 µM (active). With `O=c1[nH]cnc2nc[nH]c12` the Potency was “inactive”. For `Cc1cc(N)c(S(=O)(=O)O)cc1Cl`, the Potency was “inactive”. For `Fc1ccc([C@@H]2CCNC[C@H]2COc2ccc3c(c2)OCO3)cc1`, the Potency was “inactive”. With `C/C=C(\C)C(=O)OCc1ccccc1` the Potency was “inactive”. With `CCCCCCCC(=O)[O-].CCCCCCCC(=O)[O-].[Zn+2]` the Potency was “inactive”. In the case of `C1CCCC1`, the Potency was “inactive”. In the case of `C/C=C1/C(=O)C[C@H]2[C@@H]3CCC4=CC(=O)CC[C@]4(C)[C@H]3CC[C@]12C`, the Potency was “inactive”. In the case of `CN(C)CCCOC1(Cc2ccccc2)CCCCCC1`, the Potency was “inactive”. In the case of `CCC(C)(C)C1CCCCC1OC(C)=O` (stereo unspecified), the Potency was “inactive”. With `O=C(O)c1ccc(Cl)c(Cl)c1` the Potency was “inactive”. For `Cc1ccc(O)c(C(C)(C)C)c1`, the Potency was “inactive”.
Potency is the fitted concentration of half-maximal effect.
